# Shown are actives, neighbours in structure and some others; about 2.3% of the full set was active somewhere.
# CHO-K1 Ca PAM – counter-screen for M1 PAMs: effect in parental CHO-K1 cells; ATP EC20, Fluo-8 calcium fluorescence; 0% at ATP EC20, 100% at ATP max; activation, % at 3 µM; actives 0.02% (n = 360,000); AID 602247;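 active = activation above the run cutoff, the mean activation of all test compounds plus 3 SD, cut at about 40% in these data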;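 note: peak over basal fluorescence ratio in a 140 s read after ATP addition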
# M1 antag – antagonists of human M1 muscarinic receptor | actives 1.3% (n = 360,000) | P11229 | AID 588852 | inhibition, % at 3 µM | CHO-K1 hM1, Fluo-8 calcium fluorescence, ACh EC80 antagonist;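 active = percent inhibition above its own plate's cutoff, namely the mean of that plate's compound wells plus 3 SD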;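 note: peak over basal fluorescence ratio during 140 s after agonist addition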
# Target sequence (P11229 whole entry, looked up): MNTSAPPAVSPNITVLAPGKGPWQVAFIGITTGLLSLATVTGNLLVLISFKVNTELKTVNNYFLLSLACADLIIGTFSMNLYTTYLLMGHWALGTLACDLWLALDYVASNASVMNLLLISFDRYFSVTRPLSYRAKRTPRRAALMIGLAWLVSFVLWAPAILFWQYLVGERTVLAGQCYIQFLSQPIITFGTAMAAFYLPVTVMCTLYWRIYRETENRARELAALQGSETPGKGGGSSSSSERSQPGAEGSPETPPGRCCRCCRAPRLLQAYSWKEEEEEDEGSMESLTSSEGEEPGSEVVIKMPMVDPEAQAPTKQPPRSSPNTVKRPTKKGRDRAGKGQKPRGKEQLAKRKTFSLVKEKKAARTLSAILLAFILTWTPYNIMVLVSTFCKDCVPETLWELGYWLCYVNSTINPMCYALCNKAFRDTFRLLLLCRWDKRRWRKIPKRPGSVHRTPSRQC
# M1 ag – agonists of human M1 muscarinic receptor; actives 0.33% (n = 360,000); activation, % at 3 µM; AID 588814; CHO-K1 hM1, Fluo-8 calcium fluorescence, agonist mode; 0% DMSO, 100% acetylcholine EC100;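 active = activation above the run's mean compound activation plus 3 SD, cut at about 16% in these data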;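 note: peak over basal fluorescence ratio within a 140 s kinetic read after compound addition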
# CHO-K1 Ca ag – nonselective activator or artifact in parental CHO-K1 cells. AID 602248. actives 0.48% (n = 360,000). Fluo-8 calcium fluorescence; scaled to maximal ATP response, vehicle zero. activation, % at 3 µM; in the data active = activation above about 15%;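 note: untransfected CHO-K1 host cells lacking M1 receptor as counterscreen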
# M1 PAM – potentiates human M1 receptor response to acetylcholine. actives 0.088% (n = 360,000). P11229. AID 588819. activation, % at 3 µM. CHO-K1 hM1, Fluo-8 calcium fluorescence, ACh EC20; 0% = ACh EC20, 100% = maximal ACh; in the data active = activation above about 19%, passing the limit was not always enough
# CHO-K1 Ca antag – nonselective inhibitor or artifact in parental CHO-K1 cells; ATP-induced calcium, Fluo-8 fluorescence; inhibition, % at 3 µM; actives 0.6% (n = 360,000); AID 602250;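 active = inhibition above a per-plate cutoff, the plate's mean sample inhibition plus 3 SD, cut at about 24% in these data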
# A number is an active result; . = inactive.
SMILES,CHO-K1 Ca PAM,M1 antag,M1 ag,CHO-K1 Ca ag,M1 PAM,CHO-K1 Ca antag
O=C(CSc1nnc(Cn2nnc3ccccc32)o1)N(Cc1ccc(F)cc1)c1ccccc1,.,.,.,.,.,25
CCc1noc(C)c1C(=O)Nc1nc(-c2ccc(OC)cc2)cs1,.,37,.,.,.,.
Cn1c(SCCN2CCCC2)nnc1C1CCN(S(=O)(=O)c2cccc(F)c2)CC1,.,63.1,.,.,.,.
CC(C)=CCN1CCN(C/C(Cl)=C/c2ccccc2)CC1CCO (centres undefined),.,.,.,.,.,.
COc1ccc(C(CNC(=O)c2cccc(NS(=O)(=O)c3ccccc3)c2)N(C)C)cc1 (centres undefined),.,48.2,.,.,.,.
CCc1ccc2c(c1)NC(=O)C2(C)Cc1ccc(Cl)s1 (centres undefined),.,.,.,.,.,.
CCOC(=O)C1CCN(c2ncnc3c2oc2ccc(Cl)cc23)CC1,.,.,.,.,.,27.2
CCOc1ccc(NS(=O)(=O)c2ccc(C(=O)N3CCCC(C)C3)cc2)cc1 (centres undefined),.,28,39,31,.,.
OC1(c2cccs2)CN(c2ccccc2)C2=[N+]1CCCC2 (centres undefined),.,.,.,.,.,.
CCOC(=O)C1(C)CCCCN1C(=O)c1cccnc1 (centres undefined),.,.,.,.,27,.
COCCNC(=O)CN1C(=O)CSc2cc(S(=O)(=O)N3CCCCCC3)ccc21,.,.,.,.,.,35
CCCC1=NN2C(=N)/C(=C\c3cc(C)n(Cc4ccccc4)c3C)C(=O)N=C2S1,.,78,59,27,.,.
Cc1onc(-c2ccccc2)c1C(=O)NNC(=S)NC(=O)c1ccc2c(c1)OCO2,.,.,52.0,55.0,.,.
Cc1ccc(CCNC(=O)C2CCCN(c3ncnc4c3nc3n4CCCCC3)C2)cc1 (centres undefined),.,.,.,.,.,.
CCOC(=O)C1CCCN(C(=S)Nc2cccc(Cl)c2C)C1 (centres undefined),.,56.9,68.2,.,.,.
Cc1ccc(C(=O)Nc2ncccc2C)cc1S(=O)(=O)N1CCCCC1,.,.,.,.,.,.
Cc1ccc(S(=O)(=O)NNC(=O)c2c(O)c3ccccc3[nH]c2=O)cc1,.,.,.,15.9,.,.
O=C(C[n+]1ccccc1)N1c2ccccc2Sc2ccccc21,.,100,.,.,.,.
CC(=O)c1ccc(N2CCN(S(=O)(=O)c3ccc4c(c3)CC(C)N4C(C)=O)CC2)cc1 (centres undefined),.,36,.,.,.,.
NC(=O)c1ccsc1NC(=O)COC(=O)Cc1ccccc1[N+](=O)[O-],.,.,.,.,.,31
C[N+]1(C)CC[C@H](OC(=O)[C@@](O)(c2ccccc2)C2CCCC2)C1,.,100,.,.,.,.
O=C(CCN1C(=O)c2ccccc2C1=O)C1=NN[C@@H]2C(=O)N(c3ccc4c(c3)OCO4)C(=O)[C@H]12,.,.,.,.,.,.
O=C(CCC1CCCN(C(=O)c2ccoc2)C1)NCc1ccc(F)c(F)c1 (centres undefined),.,.,.,.,.,.
CCCCOc1ccc(CN2CCCCC2)cc1,.,42.4,.,.,.,.
CCCCC(=O)NC(=S)NNC(=O)c1ccc(OC)cc1,.,.,.,31,.,.
SMILES,CHO-K1 Ca PAM,M1 antag,M1 ag,CHO-K1 Ca ag,M1 PAM,CHO-K1 Ca antag
C#CC[N+]1(CC#Cc2cccc(C)c2)CCCCC1,.,.,.,.,.,.
CCN1CCN(c2ncc(C(=O)Nc3c(F)cc(F)cc3Br)c3ccccc23)CC1,.,.,.,.,.,.
COc1ccccc1C(=O)Nc1ccc2c(c1)OCCO2,.,.,.,.,.,.
CCn1cc(/C=C(\NC(=O)c2ccccc2F)C(=O)NCCCn2ccnc2)c2ccccc21,.,.,.,.,.,.
CCOc1ccccc1OCCCC(=O)N1CCN(S(=O)(=O)c2cc(F)ccc2F)CC1,.,.,.,.,.,28
O=C1C2CCCCC2C(=O)N1c1ccc(NC2CCN(Cc3ccccc3)CC2)c([N+](=O)[O-])c1 (centres undefined),.,48,.,.,.,.
O=C(NC1C2CC3CC(C2)CC1C3)c1ccc(Br)o1 (centres undefined),.,.,.,.,.,.
Cc1cc(C)c2oc(C(=O)N3CCN(C)CC3)cc(=O)c2c1,.,.,.,.,32,.
Cc1ccc(OCCOC(=O)C2CCN(S(=O)(=O)c3ccc(C)c(C)c3)CC2)cc1,.,.,.,.,.,.

# High-throughput results from PubChem.
